Source: PubChem BioAssay (several laboratories)
Only some compounds are listed: those with a hit (about 22% of all), similar ones and a draw of the others.
CYP2C9 activ – activators of human CYP2C9 | P11712 | recombinant CYP2C9, luciferin-H conversion, luminescence; hits give high values; factor 1 = untreated enzyme, 0 = blocked | activation factor at 5 µM | 1.4% of 96,000 active | AID 1024;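 active = activation factor of 2 or more for CYP2C9 at a 5 µM dose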;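 also: 0 = sulfaphenazole-blocked wells and 1 = vehicle-only wells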
CYP2C19 act – increases human CYP2C19 enzyme activity; activation factor at 5 µM; 96,000 tested, under 10 active; recombinant CYP2C19, luciferin-H EGE luminescence; hits give high values; 0 = fully inhibited enzyme, 1 = untreated enzyme; P33261; AID 1025;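 active = activation factor of at least 2 at 5 µM in the primary screen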;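 also: 0 = wells with 2.5 mM tranylcypromine and 1 = vehicle-only wells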
Target sequence (P33261 whole entry, looked up): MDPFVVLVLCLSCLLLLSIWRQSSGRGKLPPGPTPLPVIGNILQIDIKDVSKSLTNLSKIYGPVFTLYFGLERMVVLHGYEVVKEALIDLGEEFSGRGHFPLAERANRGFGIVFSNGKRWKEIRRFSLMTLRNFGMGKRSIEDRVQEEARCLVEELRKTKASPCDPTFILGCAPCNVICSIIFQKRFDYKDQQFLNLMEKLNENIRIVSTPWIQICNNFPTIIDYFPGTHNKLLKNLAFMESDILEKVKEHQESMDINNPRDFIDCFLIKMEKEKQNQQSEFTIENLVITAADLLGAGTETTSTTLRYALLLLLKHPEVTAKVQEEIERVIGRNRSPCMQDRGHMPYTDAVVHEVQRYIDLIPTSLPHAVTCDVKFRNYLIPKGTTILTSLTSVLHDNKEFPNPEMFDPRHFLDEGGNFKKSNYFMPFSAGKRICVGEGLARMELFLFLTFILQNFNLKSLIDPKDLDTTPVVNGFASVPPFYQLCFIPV
CYP2C19 inh – human CYP2C19 inhibition; P33261; CYP2C19 Supersomes, luciferin-H EGE luminescence, 30 min; inhibition, % at 5 µM; 21% of 96,000 active; AID 778;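 active = CYP2C19 inhibition above a set limit at 5 µM in the primary screen, cut at about 50% in these data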;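 also: plate controls were negative control wells for no effect and 2.5 mM tranylcypromine positive control for full effect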
CYP2C9 inh – human CYP2C9 inhibition | P11712 | CYP2C9 Supersomes, luciferin-H conversion, luminescence | inhibition, % at 5 µM | 20% of 96,000 active | AID 777;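 active = blocking of liver enzyme CYP2C9 beyond about 50% at 5 µM, limit read from the data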
Measles CPE – protection of cells from measles virus | 1.5% of 140,000 active | Measles virus-infected cells, CPE protection, absorbance | protection (pct of control), % at 4 µM | AID 841; in the data active = protection mostly above about 24%, no sharp cut-off; inactive = mostly below about 26%
An asterisk follows results filed as active; . = no result shown.

SMILES	CYP2C9 activ	CYP2C19 act	CYP2C19 inh	CYP2C9 inh	Measles CPE
O=C(CN(CC1CCCO1)S(=O)(=O)c1ccc(S(=O)(=O)NCC2CCCO2)cc1)Nc1ccccc1 (configuration not stated)	0.1	0.6	39	90*	4
CN(C)c1cccc(C(=O)NCC2CCCO2)c1 (configuration not stated)	1	0.7	35	-1	19
CN(C)S(=O)(=O)c1cccc(C(=O)Nc2cc(Cl)cc(Cl)c2)c1	0	0.7	32	98*	22
CCOC(=O)c1ccc(NC(=O)CSc2nc(NC(=O)c3ccccc3)c3c(C)c(C)oc3n2)cc1	0.2	0.4	60*	76*	4
CCOc1ccc(OCC)c(S(=O)(=O)NCc2ccccn2)c1	0.9	0.6	43	14	3
Cc1cccnc1NC(=O)c1ccc2nc(N)sc2c1	0.8	0.9	6	22	10
O=C1c2ccccc2-c2onc3c(Oc4ccccc4)cc(O)c1c23	0.3	0.9	6	68*	1
O=C(Cc1cccs1)N1CCN(c2ccccn2)CC1	0.7	0.5	52*	29	6
Brc1ccc(CSc2nnc(-c3ccccn3)n2Cc2ccco2)cc1	0.1	0.5	48	87*	-1
Cc1ccccc1CSc1nnc(-c2cccs2)n1Cc1ccco1	0.6	0.4	62*	39	8
O=[N+]([O-])c1ccc(NC(=S)NCCc2ccccc2)cc1	.	.	.	.	1
COc1cc(C(=O)NCCOc2ccccc2)c(Br)c(OC)c1OC	0.8	0.3	65*	21	5
COc1ccc(OC)c(C(=O)CSc2nnc(-c3cccnc3)n2C)c1	1.1	0.3	72*	-12	15
Cc1nc(NC(=O)c2cc3c(s2)CCCCC3)sc1C(=O)N(C)C	0.4	0.7	34	56*	9
O=C(NC1C(=O)NNC1c1ccccc1)c1ccc(F)cc1 (configuration not stated)	0.7	0.8	16	30	2
CC(C)(C)c1ccccc1OCC(=O)Nc1ncn[nH]1	0.8	0.6	42	21	13
CCOc1ccccc1C(=O)N1CCC(C(=O)c2ccc(F)cc2)CC1	.	.	.	.	21
Cn1c(=O)oc2cc(S(=O)(=O)N3CCC(C(=O)N4CCN(c5ccccc5)CC4)CC3)ccc21	1.3	1.1	-9	-31	2
C=CCn1c(CCNC(=O)c2cccs2)nnc1SCC(=O)Nc1cccc(C(C)=O)c1	0.3	0.6	43	74*	10
CSCCC(N=CC1=C(O)CC(C)(C)CC1=O)C(=O)O (configuration not stated)	1.2	1.2	-22	-17	5
O=C(NCCCn1ccnc1)Nc1ccc(Cl)cc1	0	0	97*	98*	12
O=C1CCCC(=O)C1=C1SCCS1	.	.	.	.	16
COc1cc(C2NC(=O)c3ccccc3O2)cc(OC)c1OC (configuration not stated)	0.6	0.1	94*	38	2
Cc1ccc(-n2[nH]c(C)c(C=Nc3ccc(C)cn3)c2=O)cc1	0.6	0.7	30	42	6
COc1ccc2c(c1)C(NC(=O)C(F)(F)F)CC2=O (configuration not stated)	0.9	0.6	35	8	5
SMILES	CYP2C9 activ	CYP2C19 act	CYP2C19 inh	CYP2C9 inh	Measles CPE
Cc1cccc(C(=O)NC(=S)NNC(=O)c2ccc(Cl)cc2)c1	.	.	.	.	29
CCOC(=O)N1CCN(C(=O)C2c3cc(OC)c(OC)cc3C(=O)N3CCc4ccccc4C23)CC1 (configuration not stated)	0.2	0.9	6	76*	10
Cc1nn(C(C)(C)C)c(OC(=O)c2cccs2)c1Sc1ccccc1	0.3	0.7	33	65*	17
COc1ccc(-c2nc(C#N)c(N3CCC(C(N)=O)CC3)o2)cc1OC	1.2	1.1	-8	-19	34
O=S(=O)(Nc1ccc2nc(C(F)(F)F)[nH]c2c1)c1ccccc1	0.2	0	100*	81*	2
Cc1cc2n(n1)C(c1ccc3c(c1)OCO3)Nc1ccccc1-2 (configuration not stated)	0.3	0.1	88*	70*	3
CCC(C)(C)NC(=O)C(c1ccco1)N(C(=O)CNC(=O)c1cccs1)c1cccnc1 (configuration not stated)	.	.	.	.	4
CCOC(=O)c1ccc(S(=O)(=O)Nc2cc(C(C)(C)C)no2)cc1	0.2	0.8	16	83*	40*
O=C(NCC1CCCO1)c1ccc(CS(=O)(=O)c2c(Cl)cccc2Cl)o1 (configuration not stated)	1.9	0.5	54*	-87	7
O=C(Nc1cccc2ccccc12)c1ccc(Cn2cc(Cl)cn2)cc1	2.6*	0.9	15	-156	5
Cc1ccc(C2N(C)c3ccccc3-c3nc4ccccc4n32)o1 (configuration not stated)	0.1	0.1	87*	93*	7
FC(F)(F)Oc1ccc(Nc2nc3ccccc3o2)cc1	0.2	1	4	76*	9
COc1ccccc1S(=O)(=O)Cc1ccc(C(=O)NCc2ccc3c(c2)OCO3)o1	0.3	0.4	61*	75*	6
COc1ccc2c(C(=O)CN3CC(C)OC(C)C3)c[nH]c2c1 (configuration not stated)	0.8	0.5	53*	21	7
Cc1cccc(C2(c3cccc(C)c3)OC(=O)c3ccccc32)c1	0.4	0.5	47	62*	4
CCOC(=O)c1c(C)[nH]c(C(=O)CSc2nnc(CC(C)c3ccccc3)o2)c1C (configuration not stated)	0.3	0.7	32	71*	13
CC(C)N1CC(C(=O)O)CC1=O (configuration not stated)	1.1	1	1	-15	22
Cc1ccc(F)cc1NC(=O)Cc1ncc(C(F)(F)F)cc1Cl	0.9	0.5	51*	7	4
O=C(c1cc2ccccc2oc1=O)N(Cc1ccco1)C1CCS(=O)(=O)C1 (configuration not stated)	0.6	0.7	28	38	9
O=C(NC1=C(Nc2ccc(F)cc2)C(=O)c2ccccc2C1=O)c1ccc(Cl)cc1	.	.	.	.	3
COc1ccccc1CN(Cc1nc2ccccc2c(=O)[nH]1)S(=O)(=O)c1ccc2ccccc2c1	.	.	.	.	8
CCN1C(=O)/C(=C2\SC(=S)N(CCCOC)C2=O)c2ccccc21	0.5	1	3	52*	25
COc1ccc(CN(CC2CCCO2)C(=O)CN2C(=O)C(C)Oc3ccc(C)cc32)cc1OC (configuration not stated)	.	.	.	.	4
CCOC(=O)Cn1c(=NC(=O)c2nc3ccccc3s2)sc2cc(S(N)(=O)=O)ccc21	.	.	.	.	3
COc1ccccc1CN(Cc1ccco1)S(=O)(=O)c1ccc(-n2cnnn2)c(OC)c1	0.2	0.3	67*	85*	18
SMILES	CYP2C9 activ	CYP2C19 act	CYP2C19 inh	CYP2C9 inh	Measles CPE
CCOC(=O)c1cc(-c2nnc(-c3ccc(Cl)cc3)o2)c(C)nc1C	0.9	0.8	16	9	0
O=c1[nH]ncc(N2CCCCC2)c1Cl	.	.	.	.	11
CN(Cc1cccs1)CC(O)COCc1ccco1 (configuration not stated)	0.9	0.8	21	10	7
CN=c1scc(C)n1/N=C/c1ccc(O)c(O)c1O	1	0.9	14	2	6
O=C(Nc1cccc(-c2nnn(CC(=O)N3CCc4ccccc4C3)n2)c1)C1CCC1	0.5	0.2	84*	47	10
CC1CN(C(=O)c2cccc(S(=O)(=O)N3CCOCC3)c2)CC(C)O1 (configuration not stated)	1.1	1.1	-13	-10	36
O=C(c1cc2ccccc2oc1=O)N1CCN(c2ncccn2)CC1	1	0.1	87*	4	3
